Screen size: about 270,000 compounds; about 620 (0.23%) were called active. Where a call stands in place of a potency, no number is given. Another 12% or so got no clear call; they are omitted. Calls come from the whole dose curve; as a rule, active = well fitted inhibition curve with a large enough effect in the polarisation, with a control signal flat (not every such curve was filed as active); inconclusive = small, poorly fitted or top-dose-only effect, or effect the other way, or a change in a side signal; inactive = no such curve, though single readings can be large or run the other way; the % refers to the polarisation. The sample as a whole holds a higher share of actives than the screen did.
biological target: Menin (Homo sapiens) (UniProt O00255); assay: qHTS Assay for Inhibitors Targeting the Menin-MLL Interaction in MLL Related Leukemias: Competition With Texas Red Labeled MLL-derived Mutant Peptide; conditions: fluorescence polarization; series mostly up to 61.6 µM
From the text: qHTS Assay for Inhibitors Targeting the Menin-MLL Interaction in MLL Related Leukemias NIH Chemical Genomics Center [NCGC] NIH Molecular Libraries Probe Centers Network [MLPCN] MLPCN Grant: MH084875-01A1 Assay Submitter (PI): Jolanta Grembecka, Tomasz Cierpicki, University of Virginia Translocations of the MLL (Mixed Lineage Leukemia) gene are frequently found in human leukemias affecting both children and adults. Fusion of MLL to one of more than 60 genes results in generation of oncogenic proteins upregulating Hox genes, which are vital to blood cell development. Patients harboring fusion of the MLL gene suffer from aggressive leukemias and respond poorly to available therapies. All of the oncogenic fusion proteins have a preserved N-terminal fragment of MLL that has been identified to interact with menin. It has been recently discovered that association with menin is critical to the leukemogenic activity of the MLL fusion oncoproteins. Selective targeting of the menin-MLL interaction could provide an attractive therapeutic approach to develop novel drugs for MLL-related leukemias. Small molecules blocking the menin-MLL interaction should reverse the oncogenic potential of MLL fusion proteins. We have developed and optimized a fluorescence polarization-based assay for the identification of Menin-MLL inhibitors. The assay was run employing two different MLL-derived peptides. The present assay uses a 12 amino acid peptide labeled with fluorescein at its N-terminus. This peptide consists of the menin high affinity binding motif from MLL and is potently bound by menin. Another peptide with a mutated sequence, labeled with Texas Red, was used in parallel as a less stringent screen for inhibitors.
The Menin protein, the MLL-wild type (w.t.) derived peptide (N-terminal 12 amino acids), the MLL-derived peptide labeled with Texas Red and the MLL-w.t. peptide labeled with Fluorescein were kindly supplied by laboratory of Dr. Jolanta Grembecka, University of Virginia. All protein and peptide solutions were stored in single use aliquots at -80C. The Eu3+ Cyrptate-conjugated mouse monoclonal antibody anti-6 Histidine (Eu3+-AB) and the Streptavidin-XL665 conjugate (XL665) were purchased from Cisbio International (Bedford, MA). All antibody and XL665 conjugate solution stocks were stored in single use aliquots at -20C. The Buffer components for all assays were purchased from Sigma-Aldrich (St. Louis, MO) and Invitrogen (Carlsbad, CA). FP Assay Reagents: 1. FP reaction buffer: 50 mM Tris-HCl pH 7.5, 50 mM NaCl, 1mM DTT. Before use, 0.05% BSA is added. 2. Menin protein, MLL-w.t. labeled with fluorescein, MLL-mutant peptide labeled with texas red. Stored in singe use aliquots at -80C. 3. MLL-w.t. unlabeled peptide as positive control: 10 uM final in FP buffer. FP Assay Procedure: 1. Prepare Menin at 200 nM, MLL-w.t.-fluorescein at 25 nM, and MLL-mutant-texas red at 50 nM mixture in FP buffer. 2. Prepare Menin at 200 nM, MLL-w.t.-fluorescein at 25 nM, MLL-mutant-texas red at 50 nM, and 10 uM MLL-w.t. unlabeled mixture in FP buffer. 3. Prepare MLL-w.t.-fluorescein at 25 nM and MLL-mutant-texas red at 50 nM mixture in FP buffer. 3. Dispense 4 ul per well of reagent in step 1 in columns 2, 4 - 48 in a black 1536 well plate, dispense 4 ul per well of reagents from steps 2 and 3 in columns 1 and 3 respectively. Incubate plate at ambient for 15 minutes. 4. Transfer 23 nl per well of compound to plate and incubate at ambient for 1 hr. 5. Read fluorescence polarization for each label using the PerkinElmer Envision. Envision protocol for fluorescein: FITC FP Dual Enh Mirror, Excitation filter 480, Emission filter (1) P-pol 535, Emission filter (2) S-pol 535 Envision protocol for texas red: FP Dual Enh Mirror, Excitation filter 555, Emission filter (1) P-pol 632, Emission filter (2) S-pol 632
Potency is the fitted concentration of half-maximal effect.

Menin (Homo sapiens), sequence (O00255 whole entry, looked up, the tested form may be a part): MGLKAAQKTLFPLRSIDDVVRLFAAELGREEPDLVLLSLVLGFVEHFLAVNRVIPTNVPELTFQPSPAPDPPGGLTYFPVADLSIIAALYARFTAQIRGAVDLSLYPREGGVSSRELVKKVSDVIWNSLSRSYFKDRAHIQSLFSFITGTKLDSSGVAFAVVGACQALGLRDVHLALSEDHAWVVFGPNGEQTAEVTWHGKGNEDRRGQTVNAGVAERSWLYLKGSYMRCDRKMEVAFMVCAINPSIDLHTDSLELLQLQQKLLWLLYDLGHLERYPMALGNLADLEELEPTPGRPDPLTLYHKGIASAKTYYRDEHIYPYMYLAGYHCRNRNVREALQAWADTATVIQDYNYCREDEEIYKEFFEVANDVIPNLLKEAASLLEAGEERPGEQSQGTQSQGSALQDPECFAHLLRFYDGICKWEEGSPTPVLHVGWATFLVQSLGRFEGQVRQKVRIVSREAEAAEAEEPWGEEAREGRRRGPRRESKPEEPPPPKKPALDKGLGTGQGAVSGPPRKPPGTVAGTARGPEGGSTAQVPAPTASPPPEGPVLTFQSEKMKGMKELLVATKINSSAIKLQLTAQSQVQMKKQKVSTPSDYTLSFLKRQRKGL

| Compound | Potency |
| --- | --- |
| C[C@]12O[C@H](C[C@@]1(O)C(=O)O)n1c3ccccc3c3c4c(c5c6ccccc6n2c5c31)CNC4=O | inactive |
| CC[C@H]1CN2CCc3cc(OC)c(OC)cc3[C@@H]2C[C@@H]1C[C@H]1NCCc2cc(OC)c(OC)cc21 | 22.4 µM (active) |
| COC([CH2][Hg])CNC(=O)c1ccccc1OCC(=O)O (stereo not given) | inactive |
| CC[N+](C)(CC)CCC[n+]1c(-c2ccccc2)c2cc(N)ccc2c2ccc(N)cc21 | 12.6 µM (active) |
| O=C1CCc2cccc3c2N1CC3 | inactive |
| CC(=O)[O][Sn]([c]1ccccc1)([c]1ccccc1)[c]1ccccc1 | inactive |
| CO[C@H]1[C@@H](O)[C@@H](C)O[C@H](O[C@H]2[C@H](Oc3cccc4c(O)c5c(=O)oc6ccc(C)c7c(=O)oc(c34)c5c67)O[C@H](C)[C@H](O)[C@@H]2O)[C@@H]1O | inactive |
| N#Cc1cc(Br)c(O)c(Br)c1 | inactive |
| CCN(CC)c1nc(C)cc(OP(=S)(OC)OC)n1 | inactive |
| C[C@@H]1C[C@H]2CC[C@H](O2)[C@H](C)C(=O)O[C@@H](C)C[C@@H]2CC[C@@H](O2)[C@@H](C)C(=O)O[C@H](C)C[C@H]2CC[C@H](O2)[C@H](C)C(=O)O[C@@H](C)C[C@@H]2CC[C@@H](O2)[C@@H](C)C(=O)O1 | inactive |
